# Laboratory results: PubChem BioAssay AID1645838 (ICCB-Longwood Screening Facility, Harvard Medical School, 2021)
# “And” between values parts separate entries of the source, which are not always exact repeats. Equal values may be shown once. The whole screen tested about 2,000 compounds, of which about 100 (5%) were called active. This is one part of a sample in which actives are shown more often than they occur. Cut-off read from the data, not from the text of the source: active = z-score above about 2; inactive = the rest. Some compounds were tested as several samples or in several runs, with calls that do not always agree.
# Assay: supercomplex reporter luminescence per Hoechst cell count – Hoechst nuclei count (AID 1645838);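 note: control cybrid cells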;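 for z-score: higher means more mitochondrial supercomplex formation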
# Conditions: Cells, luminescence/Hoechst cell count ratio; for z-score: stronger effect = higher value; for cell count: measured here: cell number, Hoechst nuclei count
# [1] = library stock concentration (final well concentration not given) 46 uM
# [2] = library stock concentration (final well concentration not given) 278 uM
# [3] = library stock concentration (final well concentration not given) 1.67 mM
# [4] = library stock concentration (final well concentration not given) 10 mM
# [5] = library stock concentration (final well concentration not given) 80 uM
# [6] = library stock concentration (final well concentration not given) 400 uM
# [7] = library stock concentration (final well concentration not given) 2 mM
smiles,measurement,setting,value
CCCCCCCCCCCCCCCC(=O)NC(C)C,z-score,,-0.641 (inactive)
same,cell count,,5670
CCCCCC(=O)/C=C/C=O,z-score,,3.38 (active)
same,cell count,,4570
CCCCCC/C=C\CCCCCCCC(=O)OCC,z-score,,-0.872 (inactive)
same,cell count,,5340
Cc1ccc(C)c(-n2sc3cc(F)ccc3c2=O)c1,z-score,[1],-0.174 (inactive)
same,z-score,[2],-0.302 (inactive)
same,z-score,[3],-1.02 (inactive)
same,z-score,[4],1.44 (inactive)
same,cell count,[1],7370
same,cell count,[2],6230
same,cell count,[3],7150
same,cell count,[4],2660
CS(=O)(=O)N1CCc2c(-c3cnc(N)nc3)nc(N3CCOCC3)nc21,outcome,library stock 10 mM,inactive; censored for cell count
same,z-score,[5],-0.156 (inactive)
same,z-score,[6],0.294 (inactive)
same,z-score,[7],1.97 (active)
same,cell count,[5],5660
same,cell count,[6],4440
same,cell count,[7],2590
CC1=C(C(=O)Nc2ccccc2C)C(c2cccc([N+](=O)[O-])c2)C2=C(CCCC2=O)N1 (stereo not given),z-score,[5],0.502 (inactive)
same,z-score,[6],0.355 (inactive)
same,z-score,[7],-0.0592 (inactive)
same,z-score,[4],0.0886 (inactive)
same,cell count,[5],4870
same,cell count,[6],4830
same,cell count,[7],4490
same,cell count,[4],4680
CCCCCCCCCCCCCCCCC/C=C\C(=O)O,z-score,,0.0429 (inactive)
same,cell count,,4620
CCCCCCCC/C=C\CCCCCCCC(=O)NCC,z-score,,0.358 (inactive)
same,cell count,,5660
CCCCCCCC(=O)OC[C@H](CO)OC(=O)CCCCCCC,z-score,,-0.0675 (inactive)
same,cell count,,5320
CC(C)[C@H](C(=O)Nc1ccc(C(=O)NO)cc1)c1ccccc1,outcome,,inactive; censored for cell count
CCCCN(Cc1ccc(C(=O)NO)cc1)C(=O)Nc1ccccc1,z-score,[5],-0.413 (inactive)
same,z-score,[6],-0.344 (inactive)
same,z-score,[7],0.545 (inactive)
same,z-score,[4],1.99 (active)
same,cell count,[5],5840
same,cell count,[6],5790
same,cell count,[7],4990
same,cell count,[4],3280
CCCCCc1ccc(C=CC(=O)Nc2ccccc2C(=O)O)cc1,z-score,[1],0.0102 (inactive)
same,z-score,[2],-0.157 (inactive)
same,z-score,[3],-0.383 (inactive)
same,z-score,[4],-0.45 (inactive)
same,cell count,[1],6840
same,cell count,[2],6660
same,cell count,[3],6860
same,cell count,[4],6620
CC(C)(C)CCN1C[C@@H]2C(CNC(=O)c3cc(Cl)cc(Cl)c3)[C@@H]2C1 (stereo not given in full),z-score,[5],0.249 (inactive)
same,z-score,[6],-0.0169 (inactive)
same,z-score,[7],-0.303 (inactive)
same,z-score,[4],-0.298 (inactive)
same,cell count,[5],4670
same,cell count,[6],5180
same,cell count,[7],5270
same,cell count,[4],4390
CCCCC[C@H](O)/C=C/[C@@H]1[C@H]2CC(CCCCC(=O)O)O[C@H]2C[C@H]1O (stereo not given in full),z-score,,-0.784 (inactive)
same,cell count,,6080
O=C(NC(=O)c1c(F)cccc1Cl)NC1c2ccccc2-c2ccccc21,z-score,[1],-0.18 (inactive)
same,z-score,[2],-0.113 (inactive)
same,z-score,[3],-0.216 (inactive)
same,z-score,[4],-0.278 (inactive)
same,cell count,[1],6490
same,cell count,[2],6240
same,cell count,[3],6190
same,cell count,[4],5520
CC(C=CC1=C(C)CCCC1(C)C)=CC=CC(C)=CC(=O)O,z-score,[1],-0.113 (inactive)
same,z-score,[2],-0.063 (inactive)
same,z-score,[3],-0.22 (inactive)
same,z-score,[4],0.0473 (inactive)
same,cell count,[1],5180
same,cell count,[2],5150
same,cell count,[3],5430
same,cell count,[4],4870
O=C1NC(=O)C(=Cc2ccc3nccnc3c2)S1,z-score,[5],-0.0169 (inactive) and -0.181 (inactive)
same,z-score,[6],0.573 (inactive) and -0.161 (inactive)
same,z-score,[7],1.47 (inactive) and -0.299 (inactive)
same,z-score,[4],2.46 (active) and -0.465 (inactive)
same,cell count,[5],4280 and 5470
same,cell count,[6],4140 and 5420
same,cell count,[7],3800 and 5820
same,cell count,[4],2300 and 3900
O=C1NC(=O)/C(=C/c2ccc3c(c2)OC(F)(F)O3)S1,z-score,,0.349 (inactive)
same,cell count,,4670
O=C1NC(=O)/C(=C/c2ccc3nccnc3c2)S1,z-score,,0.662 (inactive)
same,cell count,,4050
CCCCCCCCCCCCCCCC(=O)O,z-score,,-0.762 (inactive)
same,cell count,,5780
CCCCCCCCCCC(=O)O,z-score,[1],-0.0477 (inactive)
same,z-score,[2],0.267 (inactive)
same,z-score,[3],-0.0647 (inactive)
same,z-score,[4],0.212 (inactive)
same,cell count,[1],6640
same,cell count,[2],6810
same,cell count,[3],6810
same,cell count,[4],6380
CC(C)(CCCCCCCCCCC(C)(C)CC(=O)O)CC(=O)O,z-score,,2.9 (active)
same,cell count,,5040
COC1C(N(C)C(=O)c2ccccc2)C[C@@H]2O[C@]1(C)n1c3ccccc3c3c4c(c5c6ccccc6n2c5c31)C(=O)NC4 (stereo not given in full),outcome,library stock 2 mM,inactive; censored for cell count
same,outcome,library stock 10 mM,inactive; censored for cell count
same,z-score,[5],0.298 (inactive)
same,z-score,[6],1.12 (inactive)
same,cell count,[5],5280
same,cell count,[6],4120
CCOC(=O)c1c(Cc2cccc(Cl)c2)[nH]c2c1cc(O)c1ccccc12,z-score,,0.267 (inactive)
same,cell count,,5070
CCCCC(C)(O)C/C=C/[C@H]1[C@H](O)CC(=O)[C@H]1CCCCCCC(=O)OC (stereo not given in full),z-score,,-0.356 (inactive)
same,cell count,,5650
CC(C)NCC(O)c1ccc(O)c(O)c1 (stereo not given),z-score,[1],0.406 (inactive)
same,z-score,[2],0.956 (inactive)
same,z-score,[3],0.578 (inactive)
same,z-score,[4],1.22 (inactive)
same,cell count,[1],6420
same,cell count,[2],6030
same,cell count,[3],6690
same,cell count,[4],6300
OCc1cc(C(O)CNCCCCCCOCCCCc2ccccc2)ccc1O (stereo not given),z-score,[5],1.97 (active)
same,z-score,[6],1.87 (inactive)
same,z-score,[7],1.36 (inactive)
same,z-score,[4],1.79 (inactive)
same,cell count,[5],4600
same,cell count,[6],4730
same,cell count,[7],4660
same,cell count,[4],3230
NC(=O)c1cccc(-c2cccc(OC(=O)NCCCCCCc3ccccc3)c2)c1,z-score,,0.191 (inactive)
same,cell count,,4760
